Measurements from PubChem BioAssay.
For part of these data: Entries with a potency or affinity are not part of this list. Active and inactive are the calls of the source. Unless noted, how the calls were made is not given here.

Key:
[1] = antimalarial activity against Dd2 strain (AID 2302;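 active means growth inhibition above 50% at the single 2 µM test dose, taken to imply half-maximal potency below 2 µM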;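 further: 0% = DMSO untreated growth and 100% = chloroquine plus artemisinin killed control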); details: P. falciparum Dd2 in RBCs, LDH growth readout, 72 h; at 2 µM; stronger effect = higher value
[2] = target: L-lactate dehydrogenase (Plasmodium falciparum (isolate CDC / Honduras)) (UniProt Q27743); assay: PfLDH activity inhibition – cell lysate, 3D7 strain, counter-screen for P. falciparum growth inhibition project (AID 2304);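 further: 0% = vehicle and 100% = reference inhibitor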; details: P. falciparum 3D7 crude extract, LDH APAD/NBT absorbance; at 2 µM; stronger effect = higher value
Sequence of L-lactate dehydrogenase (Plasmodium falciparum (isolate CDC / Honduras)) (Q27743 whole entry, looked up): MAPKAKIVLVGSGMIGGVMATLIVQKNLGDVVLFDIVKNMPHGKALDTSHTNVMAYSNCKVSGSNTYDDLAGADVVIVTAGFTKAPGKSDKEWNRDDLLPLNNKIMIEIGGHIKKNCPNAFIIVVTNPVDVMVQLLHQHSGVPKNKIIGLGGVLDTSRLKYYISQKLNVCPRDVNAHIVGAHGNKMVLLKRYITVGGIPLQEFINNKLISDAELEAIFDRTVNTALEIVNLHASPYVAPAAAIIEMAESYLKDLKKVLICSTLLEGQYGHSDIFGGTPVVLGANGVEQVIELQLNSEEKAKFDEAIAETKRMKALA

[3] = inhibition of 3D7 malaria parasite growth – strain 3D7 (AID 2306);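 further: 0% = DMSO wells and 100% = chloroquine plus artemisinin control wells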; details: P. falciparum 3D7 erythrocytic growth, LDH absorbance, 72 h; at 2 µM; stronger effect = higher value
[4] = target: Calcium-dependent protein kinase 1 (Plasmodium falciparum (isolate 3D7)) (UniProt P62344); assay: PfCDPK1 kinase inhibitors, biochemical, TCAMS library (AID 1159585; cut-off not given, nearly all actives have IC50 up to about 0.98 µM;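 further: inhibitors leave more ATP so luminescence rises with inhibition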); details: recombinant PfCDPK1, Kinase-Glo ATP depletion luminescence
Sequence of Calcium-dependent protein kinase 1 (Plasmodium falciparum (isolate 3D7)) (P62344 whole entry, looked up): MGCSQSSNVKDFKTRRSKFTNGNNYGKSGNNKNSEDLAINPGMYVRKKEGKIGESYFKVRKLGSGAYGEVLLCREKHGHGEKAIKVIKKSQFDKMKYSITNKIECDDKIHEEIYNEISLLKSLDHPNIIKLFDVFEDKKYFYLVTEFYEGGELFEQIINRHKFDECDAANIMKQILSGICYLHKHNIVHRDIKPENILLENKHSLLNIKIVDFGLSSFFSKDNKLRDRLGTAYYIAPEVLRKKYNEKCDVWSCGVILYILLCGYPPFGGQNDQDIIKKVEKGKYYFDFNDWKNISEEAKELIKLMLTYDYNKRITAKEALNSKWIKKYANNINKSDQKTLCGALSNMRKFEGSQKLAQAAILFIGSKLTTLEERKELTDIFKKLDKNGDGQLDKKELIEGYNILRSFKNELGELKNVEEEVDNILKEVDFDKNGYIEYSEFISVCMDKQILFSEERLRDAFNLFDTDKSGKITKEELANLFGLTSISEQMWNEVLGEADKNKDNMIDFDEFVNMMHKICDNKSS

[5] = target: Plasmodium falciparum protein kinase 6 (PK6, PF3D7_1337100) (UniProt Q8IDW1); assay: PfPK6 kinase inhibitors, biochemical, TCAMS library (AID 1159586); details: recombinant PfPK6, Kinase-Glo ATP depletion luminescence
Sequence of Plasmodium falciparum protein kinase 6 (PK6, PF3D7_1337100) (Q8IDW1 1-305): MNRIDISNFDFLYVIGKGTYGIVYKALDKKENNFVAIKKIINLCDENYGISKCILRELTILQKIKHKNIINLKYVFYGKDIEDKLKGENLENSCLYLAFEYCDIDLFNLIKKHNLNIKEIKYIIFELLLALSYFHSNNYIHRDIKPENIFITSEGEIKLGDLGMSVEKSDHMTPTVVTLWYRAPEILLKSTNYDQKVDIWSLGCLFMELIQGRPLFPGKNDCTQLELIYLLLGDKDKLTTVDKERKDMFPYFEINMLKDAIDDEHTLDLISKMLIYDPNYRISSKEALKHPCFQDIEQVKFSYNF

[6] = target: Protein kinase 7 (PK7), Plasmodium falciparum 3D7 (PF3D7_0213400) (UniProt Q7YTF7); assay: inhibition of Plasmodium PK7 catalytic activity – biochemical, TCAMS antimalarial set, Kinase-Glo luminescence (AID 1159587); details: recombinant PfPK7, Kinase-Glo ATP depletion luminescence
Sequence of Protein kinase 7 (PK7), Plasmodium falciparum 3D7 (PF3D7_0213400) (Q7YTF7 1-343): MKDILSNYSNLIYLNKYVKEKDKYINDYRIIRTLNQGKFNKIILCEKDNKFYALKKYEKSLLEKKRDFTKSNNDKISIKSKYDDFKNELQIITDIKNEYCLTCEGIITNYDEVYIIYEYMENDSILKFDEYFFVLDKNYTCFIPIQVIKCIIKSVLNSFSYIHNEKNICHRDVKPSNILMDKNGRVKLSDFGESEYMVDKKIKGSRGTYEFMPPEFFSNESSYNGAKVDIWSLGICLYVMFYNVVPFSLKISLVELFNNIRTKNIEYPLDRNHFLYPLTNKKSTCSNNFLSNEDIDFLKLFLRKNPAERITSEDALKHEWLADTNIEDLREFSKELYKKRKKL

[7] = target: Calcium-dependent protein kinase 4 (Plasmodium falciparum (isolate 3D7)) (UniProt Q8IBS5); assay: PfCDPK4 kinase inhibitors, biochemical, TCAMS library (AID 1159588; cut-off not given, nearly all actives have IC50 up to about 0.91 µM); details: recombinant PfCDPK4, Kinase-Glo ATP depletion luminescence
Sequence of Calcium-dependent protein kinase 4 (Plasmodium falciparum (isolate 3D7)) (Q8IBS5 whole entry, looked up): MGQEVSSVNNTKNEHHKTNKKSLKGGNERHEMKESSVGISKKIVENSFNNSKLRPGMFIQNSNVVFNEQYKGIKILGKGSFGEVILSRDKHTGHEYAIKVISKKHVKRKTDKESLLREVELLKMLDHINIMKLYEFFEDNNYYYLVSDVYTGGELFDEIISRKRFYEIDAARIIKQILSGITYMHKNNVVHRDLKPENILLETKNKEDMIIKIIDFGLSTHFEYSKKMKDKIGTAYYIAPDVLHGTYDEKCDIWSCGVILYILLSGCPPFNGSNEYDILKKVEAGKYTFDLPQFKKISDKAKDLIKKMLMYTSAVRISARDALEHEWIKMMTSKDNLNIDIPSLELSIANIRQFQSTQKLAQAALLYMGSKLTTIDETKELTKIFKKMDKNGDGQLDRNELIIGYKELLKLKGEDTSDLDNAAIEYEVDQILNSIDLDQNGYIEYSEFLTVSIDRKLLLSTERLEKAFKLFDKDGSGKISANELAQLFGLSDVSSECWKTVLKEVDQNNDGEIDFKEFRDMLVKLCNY

[8] = human hepatoma cell viability loss – ATP luminescence, cytotoxicity control for P. falciparum antimalarial project, primary screen (AID 2303;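 active means inhibition above 50%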;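 further: 0% = DMSO wells and 100% = digitonin-killed cells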); details: HepG2 viability, 24-48 h, at 10 µM, stronger effect = higher value

COc1ccc(Cc2c(Cl)nc3nc(N)nc(N)c3c2C)cc1
active: growth inhibition [3] 94%
inactive: growth inhibition [1] 3% | inhibition [2] 6% | outcome [4] | outcome [5] | outcome [6] | outcome [7]

Nc1nc(N)c2c(Sc3ccccc3)cccc2n1
active: growth inhibition [3] 97%
inactive: growth inhibition [1] 0% | inhibition [2] -5% | outcome [4] | outcome [5] | outcome [6] | outcome [7]

Cc1ccc(Nc2c3ccccc3nc3ccc(C)cc23)cc1
inactive: inhibition [8] 26% | inhibition [2] -2% | outcome [4] | outcome [5] | outcome [6] | outcome [7]
active: growth inhibition [3] 88%

Cc1cc(OCCCN2CCCC2)ccc1NC(=O)COc1ccc(Cl)cc1C(=O)c1cc(C#N)cc(C(F)(F)F)c1
active: growth inhibition [3] 85%
inactive: inhibition [8] 18% | inhibition [2] 2% | outcome [4] | outcome [5] | outcome [6] | outcome [7]

COc1ccc(CNC(=O)Nc2cccc(-c3csc(N=C(N)N)n3)c2)cc1
inactive: inhibition [8] 8% | inhibition [2] 1% | outcome [4] | outcome [5] | outcome [6] | outcome [7]
active: growth inhibition [3] 80%

COCCOCCOCCn1ccc2c3c(N)nc(N)nc3ccc21
inactive: growth inhibition [1] 0% | inhibition [2] -10% | outcome [4] | outcome [5] | outcome [6] | outcome [7]
active: growth inhibition [3] 97%

CCCCCCn1ccc2c3c(N)nc(N)nc3ccc21
active: growth inhibition [1] 91% | growth inhibition [3] 99%
inactive: inhibition [2] 0% | outcome [4] | outcome [5] | outcome [6] | outcome [7]

NC(=NCC1CC1c1ccccc1)c1cccc(C(N)=NCC2CC2c2ccccc2)n1 (stereo not drawn)
inactive: growth inhibition [1] -2% | inhibition [2] 0% | outcome [4] | outcome [5] | outcome [6] | outcome [7]
active: growth inhibition [3] 95%

O=C(O)CCc1ccc(-c2c[nH]c3ncc(-c4ccc5ncccc5c4)cc23)cc1
active: growth inhibition [3] 88%
inactive: inhibition [8] 30% | inhibition [2] -3% | outcome [4] | outcome [5] | outcome [6] | outcome [7]

CCc1ccc(Cc2cnc3nc(N)nc(N)c3c2C)cc1CC
active: growth inhibition [3] 97%
inactive: growth inhibition [1] -1% | inhibition [2] 6% | outcome [4] | outcome [5] | outcome [6] | outcome [7]

Cc1cc(=O)c(-c2ccc(OCc3ccc(Cl)cc3)cc2)c(C)[nH]1
active: growth inhibition [1] 76% | growth inhibition [3] 93%
inactive: inhibition [2] -1% | outcome [4] | outcome [5] | outcome [6] | outcome [7]

O=C(O)CCSc1ncnc2nc[nH]c12
active: growth inhibition [3] 103%
inactive: inhibition [8] 7% | inhibition [2] 6% | outcome [4] | outcome [5] | outcome [6] | outcome [7]

Cc1[nH]c(C)c(-c2ccc(S(=O)(=O)c3ccc(Cl)cc3)cc2)c(=O)c1Br
active: growth inhibition [1] 97% | growth inhibition [3] 97%
inactive: inhibition [2] 5% | outcome [4] | outcome [5] | outcome [6] | outcome [7]

Cc1nc(Cl)c2c(-c3ccccc3)csc2n1
inactive: inhibition [8] -11% | inhibition [2] 1% | outcome [4] | outcome [5] | outcome [6] | outcome [7]
active: growth inhibition [3] 84%

COc1ccc(Cc2cnc3nc(N)nc(N)c3c2C)cc1OC
active: growth inhibition [1] 97% | growth inhibition [3] 93%
inactive: inhibition [2] -5% | outcome [4] | outcome [5] | outcome [6] | outcome [7]

Cc1[nH]c(C)c(-c2ccc(Oc3cccc(C(F)(F)F)c3)cc2)c(=O)c1Br
active: growth inhibition [1] 97% | growth inhibition [3] 99%
inactive: inhibition [2] 4% | outcome [4] | outcome [5] | outcome [6] | outcome [7]

CCN(CC)CCCN(C(=O)Nc1cc(F)cc(F)c1)c1nc(-c2ccc(F)cc2)cs1
active: growth inhibition [3] 82%
inactive: inhibition [8] 27% | inhibition [2] 0% | outcome [4] | outcome [5] | outcome [6] | outcome [7]

S=C(Nc1ccc(Cl)cc1)Nc1ccc(Nc2ccccc2)cc1
active: growth inhibition [3] 84%
inactive: inhibition [8] 14% | inhibition [2] -4% | outcome [4] | outcome [5] | outcome [6] | outcome [7]

CC(=O)Nc1cccc(Nc2c3ccccc3nc3ccccc23)c1
inactive: inhibition [8] 31% | inhibition [2] 5% | outcome [4] | outcome [5] | outcome [6] | outcome [7]
active: growth inhibition [3] 82%

Cc1csc2nc(C(C)c3ccc(NC(=O)c4cccs4)cc3)oc(=O)c12 (stereo not drawn)
inactive: inhibition [8] -5% | inhibition [2] -3% | outcome [4] | outcome [5] | outcome [6] | outcome [7]
active: growth inhibition [3] 90%

Cc1nn(-c2ccccc2)nc1C(=O)N(Cc1ccc(-c2ccc(CNCCc3ccc(S(C)(=O)=O)cc3)cn2)cc1)C1CC1
inactive: inhibition [8] 9% | inhibition [2] -2% | outcome [4] | outcome [5] | outcome [6] | outcome [7]
active: growth inhibition [3] 84%

Cc1cc(OCCCN2CCC(NC(=O)c3ccc(Br)cc3)C2)c2ccccc2n1 (stereo not drawn)
active: growth inhibition [3] 85%
inactive: inhibition [8] 13% | inhibition [2] -3% | outcome [4] | outcome [5] | outcome [6] | outcome [7]

Brc1ccsc1-c1nc(NC2CCN(Cc3ccccc3)CC2)no1
inactive: inhibition [8] 0% | inhibition [2] -2% | outcome [4] | outcome [5] | outcome [6] | outcome [7]
active: growth inhibition [3] 80%

Cc1ccccc1Oc1ccc(Nc2ccnc(Nc3cccc(C(N)=O)c3)n2)cc1C(F)(F)F
active: growth inhibition [3] 81%
inactive: inhibition [8] 9% | inhibition [2] -1% | outcome [4] | outcome [5] | outcome [6] | outcome [7]
